# Results from PubChem BioAssay (NCI).
# Where “and” joins values, the source holds several entries; their conditions need not be identical. Equal values may be shown once. The panel holds about 83,000 compounds, 20% with a hit somewhere; the sample as a whole holds those more often.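 Results are percent growth after 48 hours of single-concentration exposure. 100 means growth as in untreated cells, lower positive values show inhibition; negative values down to -100 show cell death.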 Calls of active or inactive are those of the source. The calls were made as follows: active = growth percent below 10; inactive = the rest.
# Tested on: A498 renal
# Test: NCI-60 one-dose screen, 48 h (100 = growth as untreated, 0 = no growth, -100 = all killed)
# Conditions: 10 µM unless noted
row,Structure (SMILES),growth
1,Cc1cccc(/C=C/c2ccc(NC(=S)NCCCCN(C)C)cc2)c1,-83.7% (active)
2,Cc1ccc(C(=O)C[n+]2cccc3c4ccccc4ccc32)cc1,75.2% (inactive)
3,c1ccc(CSc2nnc(-c3ccc4nc(-c5ccccc5)[nH]c4c3)o2)cc1,-8.46% (active)
4,O=C(Nc1ccc(-c2ccc3c(c2)NC(=O)/C3=C\c2ccc[nH]2)cc1)Nc1cccc(Cl)c1,21.6% (inactive)
5,N#Cc1c(-c2ccc(F)cc2)nc(SCc2ccc(F)cc2)nc1N1CCNCC1,96.5% (inactive)
6,Cc1cc(C2(c3cc(C)c(OCC(O)CNc4c(C)n(C)n(-c5ccccc5)c4=O)cc3C(C)C)OC(=O)c3ccccc32)c(C(C)C)cc1OCC(O)CNc1c(C)n(C)n(-c2ccccc2)c1=O (centres undefined),55.4% (inactive)
7,O=CNc1cccc(-n2cnc3cc(-c4ccc(O)cc4)ccc32)c1,147% (inactive)
8,COc1ccc(S(=O)(=O)Nc2ccc(-c3ccc4c(c3)NC(=O)/C4=C\c3ccc[nH]3)cc2)cc1OC,121% (inactive)
9,CC(=O)Nc1cccc(-n2c(COc3ccc(Br)cc3)nc3ccccc32)c1,105% (inactive) and 124% (inactive)
10,CCCCNC(=S)Nc1ccc(OCc2nc3ccc(Cl)cc3[nH]2)cc1,90% (inactive)
11,COc1ccc(OC)c(Cn2cc(C#N)c(N)c2C(=O)c2ccc(Br)cc2)c1,86.7% (inactive)
12,NCCCCn1c(SCCc2c[nH]c3ccccc23)nnc1-c1ccc2ccccc2n1,98.5% (inactive)
13,COc1cc(CNC(=O)C[C@H](C)CCC=C(C)C)ccc1OCc1cn(-c2ccccc2Cl)nn1,107% (inactive)
14,NS(=O)(=O)c1ccc(N2N=C(c3ccc(NC(=O)Nc4ccccc4)cc3)CC2c2ccc(Br)cc2)cc1 (centres undefined),-79.4% (active)
15,COc1ccc(NC(=O)CSc2nnc(-c3ccc(-c4nc5ccc(Cl)cc5[nH]4)cc3)o2)cc1,60.2% (inactive)
16,CC1=C(C(=O)OCc2ccccc2)C(c2ccc(N(C)C)cc2)n2c(nc3ccccc32)N1 (centres undefined),74.5% (inactive)
17,NS(=O)(=O)c1ccc(Nc2nc(N/N=C/c3cc(Br)c(O)c(Br)c3)nc(Nc3ccccc3)n2)cc1,102% (inactive)
18,COc1cccc(NC(=O)c2ccc(NC(=O)CCl)s2)c1,108% (inactive)
19,Cc1oc(-c2ccccc2)nc1CN[C@@H]1C[C@@H]2C[C@H]([C@H]1C)C2(C)C,31.6% (inactive)
20,C=CC(=O)Nc1ccc(C(=O)/C=C/c2ccc(N(C)C)cc2)c(O)c1,42.8% (inactive)
21,COc1cc(/C=C/C(=O)c2cnn(-c3cc(=O)[nH]c4ccc(Cl)cc34)c2C)cc(OC)c1OC,-21.5% (active)
22,COc1cc(C=O)ccc1Oc1nc(Nc2ccc(F)cc2)nc(N(C)C)n1,98.6% (inactive) and 123% (inactive)
23,Cn1cc(-c2cc3nc(-c4cn(C)c5ncccc45)cc(N)n3n2)c2cc(F)ccc21,138% (inactive)
24,Cc1ccccc1NC(=O)c1cccc(NC(=O)CCl)c1,105% (inactive)
25,FC(F)(F)c1cc2c(Cl)ncnc2n1CCN1CCCCC1,113% (inactive)
26,Cn1cc(-c2cc(N)n3nc(-c4c[nH]c5ccc(Cl)cc45)cc3n2)c2cc(Br)cnc21,29% (inactive)

# Tested on: CCRF-CEM leukemia
# Test: as above
# Conditions: 10 µM unless noted
row,Structure (SMILES),growth
1,COc1ccc(-c2nc3ccccc3n2CC(=O)N=Nc2c(O)[nH]c3ccc(OC)cc23)cc1,62.9% (inactive)
2,COc1cc(NC(=O)C(C)C)ccc1C(=O)NC(=S)Nc1ccc(S(N)(=O)=O)cc1,97.5% (inactive)
3,COc1cc(C2CC(c3cc(OC)c(OC)c(OC)c3)=Nc3c(N)nc(N)nc3N2)ccc1Oc1nc(Nc2ccc(F)cc2)nc(N(C)C)n1 (centres undefined),26.7% (inactive)
4,COc1ccc(C2=NN(C(=O)[C@H]3[C@@H](c4ccco4)c4sc(=O)[nH]c4S[C@@H]3C)C(c3ccc4ccccc4c3)C2)cc1 (some centres undefined),6.09% (active)
5,O=C(CSc1nc2c(c(=O)[nH]1)CCCC2)Nc1ccccc1C(=O)O,101% (inactive)
6,O=C1c2cccc3c(N4CCN(c5ccccc5)CC4)ccc(c23)C(=O)N1c1cccc(-c2nn(-c3ccccc3)cc2-c2nc3ccccc3s2)c1,98.8% (inactive)
7,N#CCc1nnc(NC(=O)c2ccc(-n3c(=O)[nH]c4ccccc4c3=O)cc2)s1,101% (inactive)
8,CCOC(=O)/C(F)=C/C1CC1C(c1ccccc1)c1ccccc1 (centres undefined),85.4% (inactive)
9,Cc1ccc(S(=O)(=O)N(CCn2ccnc2[N+](=O)[O-])CCn2ccnc2[N+](=O)[O-])cc1,100% (inactive)
10,CC(C)(C)C(=O)c1c2c(c3ccc4c5ccccc5ccc4n13)C(=O)c1ccccc1C2=O,99.7% (inactive)
11,O=C(N=Nc1c(O)[nH]c2ccc(Cl)cc12)c1ccc2nc(-c3ccc(Cl)cc3)[nH]c2c1,3.93% (active)
12,COc1ccc(NC(=O)Cn2c(/C=C/c3cccc(OC)c3)nc3ccccc3c2=O)cc1,89.4% (inactive)
13,Cc1cccc(/C=C/c2ccc(NC(=S)NCCCCN(C)C)cc2)c1,-36.6% (active)
14,Cc1ccc(C(=O)C[n+]2cccc3c4ccccc4ccc32)cc1,28.1% (inactive)
15,c1ccc(CSc2nnc(-c3ccc4nc(-c5ccccc5)[nH]c4c3)o2)cc1,73.8% (inactive)
16,O=C(Nc1ccc(-c2ccc3c(c2)NC(=O)/C3=C\c2ccc[nH]2)cc1)Nc1cccc(Cl)c1,13.7% (inactive)
17,N#Cc1c(-c2ccc(F)cc2)nc(SCc2ccc(F)cc2)nc1N1CCNCC1,4.49% (active)
18,Cc1cc(C2(c3cc(C)c(OCC(O)CNc4c(C)n(C)n(-c5ccccc5)c4=O)cc3C(C)C)OC(=O)c3ccccc32)c(C(C)C)cc1OCC(O)CNc1c(C)n(C)n(-c2ccccc2)c1=O (centres undefined),12.3% (inactive)
19,O=CNc1cccc(-n2cnc3cc(-c4ccc(O)cc4)ccc32)c1,23% (inactive)

row,Structure (SMILES),growth
1,COc1ccc(S(=O)(=O)Nc2ccc(-c3ccc4c(c3)NC(=O)/C4=C\c3ccc[nH]3)cc2)cc1OC,58.6% (inactive)
2,CC(=O)Nc1cccc(-n2c(COc3ccc(Br)cc3)nc3ccccc32)c1,95.9% (inactive) and 98.5% (inactive)
3,CCCCNC(=S)Nc1ccc(OCc2nc3ccc(Cl)cc3[nH]2)cc1,7.96% (active)
4,COc1ccc(OC)c(Cn2cc(C#N)c(N)c2C(=O)c2ccc(Br)cc2)c1,44.3% (inactive)
5,NCCCCn1c(SCCc2c[nH]c3ccccc23)nnc1-c1ccc2ccccc2n1,-23.3% (active)
6,COc1cc(CNC(=O)C[C@H](C)CCC=C(C)C)ccc1OCc1cn(-c2ccccc2Cl)nn1,40.1% (inactive)
7,NS(=O)(=O)c1ccc(N2N=C(c3ccc(NC(=O)Nc4ccccc4)cc3)CC2c2ccc(Br)cc2)cc1 (centres undefined),0.369% (active)
8,COc1ccc(NC(=O)CSc2nnc(-c3ccc(-c4nc5ccc(Cl)cc5[nH]4)cc3)o2)cc1,54.2% (inactive)
9,CC1=C(C(=O)OCc2ccccc2)C(c2ccc(N(C)C)cc2)n2c(nc3ccccc32)N1 (centres undefined),105% (inactive)
10,NS(=O)(=O)c1ccc(Nc2nc(N/N=C/c3cc(Br)c(O)c(Br)c3)nc(Nc3ccccc3)n2)cc1,10.5% (inactive)
11,COc1cccc(NC(=O)c2ccc(NC(=O)CCl)s2)c1,1.03% (active)
12,Cc1oc(-c2ccccc2)nc1CN[C@@H]1C[C@@H]2C[C@H]([C@H]1C)C2(C)C,23.7% (inactive)
13,C=CC(=O)Nc1ccc(C(=O)/C=C/c2ccc(N(C)C)cc2)c(O)c1,11.2% (inactive)
14,COc1cc(/C=C/C(=O)c2cnn(-c3cc(=O)[nH]c4ccc(Cl)cc34)c2C)cc(OC)c1OC,-16.7% (active)
15,COc1cc(C=O)ccc1Oc1nc(Nc2ccc(F)cc2)nc(N(C)C)n1,86.1% (inactive) and 18.1% (inactive)
16,Cn1cc(-c2cc3nc(-c4cn(C)c5ncccc45)cc(N)n3n2)c2cc(F)ccc21,38.6% (inactive)
17,Cc1ccccc1NC(=O)c1cccc(NC(=O)CCl)c1,8.03% (active)
18,FC(F)(F)c1cc2c(Cl)ncnc2n1CCN1CCCCC1,4.18% (active)
19,Cn1cc(-c2cc(N)n3nc(-c4c[nH]c5ccc(Cl)cc45)cc3n2)c2cc(Br)cnc21,-66.1% (active)
